Assay results: PubChem BioAssay

These compounds were tested on XIP peptide (Xip251-270) (assay: compounds binding XIP fragment 251-270 – biochemical, small-molecule microarray, fluorescence 635/667 nm, 0.5 µg/mL protein, primary screen (AID 1183)). Settings: fluorescence 635 nm, higher = more signal.

Row | SMILES | composite z-score
1 | CC(C)N1CC=CC23O[C@@H]4/C=C\CCCOC(=O)C4[C@H]2C(=O)N(CCCCCO)[C@@H]3C1=O (stereo not given in full) | -1.95
2 | [N-]=[N+]=NCc1ccccc1C[C@@]1(C(=O)O)N=C(c2ccc(OCCCO)cc2)O[C@@H]1c1ccccc1N=[N+]=[N-] | 0.908
3 | CO[C@H]1COC(=O)[C@H](C)NC(=O)CC=C[C@@H](C)[C@H](NS(=O)(=O)c2ccc(C)cc2)COC(=O)CC=C[C@@H]1C | 0.407
4 | CC(c1ccccc1)C(O)C1C=CC2C(=O)N(C)C(=O)C2N1N(c1ccccc1)c1ccccc1 (stereo not given) | -0.62
5 | CO[C@H]1COC(=O)[C@@H](C)NC(=O)CC=C[C@@H](C)[C@H](OC)COC(=O)CC=C[C@@H]1C | 0.517
6 | COc1ccc(CCN2C(=O)[C@@]3(c4ccc([N+](=O)[O-])cc4)CC(=O)N(CC45CC6CC(CC(C6)C4)C5)[C@@H]3c3ccc(CO)cc32)cc1 | 0.93
7 | O=C1C[C@@](C(=O)NCCN2CCOCC2)(c2ccc([N+](=O)[O-])cc2)[C@@H](c2ccc(CO)cc2)N1C1CCCCC1 | 0.818
8 | C[C@@H]1CC[C@H]2C(=O)N3[C@@H](CC[C@@H](C)[C@@H]3c3cccc(N4CCOCC4)c3)C(=O)N2[C@H]1c1cccc(N2CCOCC2)c1 | 0.705
9 | C#CCCCON=C1C[C@@H](O)[C@@H](O)[C@@H]2[C@@H]3C(=O)N(Cc4ccc5c(c4)OCO5)C(=O)[C@@H]3CC[C@H]12 | 0.783
10 | CCOC(=O)C[C@H]1[C@H](OC(=O)Cc2ccc3c(c2)OCO3)[C@@H](NC(=O)CC(C)C)c2cc(OCCCO)ccc2N1C(=O)c1ccccc1 | -0.487
